Assay outcomes (PubChem)
A selection: hits, their analogues and other compounds. The true share with any hit is near 1.3%.
mIDH1 inhibitor – human IDH1 R132H inhibition | O75874 | IDH1-R132H enzyme, NADPH consumption, diaphorase/resazurin fluorescence | Potency, µM (top dose mostly 76.6 µM), most hits filed as inhibitors | 0.093% of 390,000 active | AID 602179; note: nearly all actives have a fitted effect of over 65% in size
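IDH1-R132H (0.5 ug/mL dispensed) in pH 7.5 Tris buffer was preincubated 30 min with compound, then given a substrate mix of 0.016 mM NADPH and 2 mM alpha-KG for 80 min at room temperature; remaining NADPH was read by diaphorase/resazurin fluorescence.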
TrxR1 substrate – is turned over as a substrate by rat TrxR1; purified TrxR1 substrate turnover, NADPH consumption readout; 0.01% of 390,000 active; Potency, µM (highest dose often 114 µM); note: nearly all actives have a fitted effect of over 50% in size
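Rat TrxR1, dispensed at 90 nM, was prereduced with 400 uM NADPH (final) for 5 min at ~22 deg C, then incubated with compound 15 min before 400 uM selenite. A first-read NADPH fluorescence drop versus no-compound background flagged substrates.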
Anesthetic bind – binds horse apoferritin like a general anesthetic; 0.074% of 350,000 active; P02791; apoferritin/1-aminoanthracene competitive binding, fluorescence; AID 485281; Potency, µM (highest dose often 77.5 µM), actives largely listed as inhibitors; note: nearly all actives have a fitted effect of over 20% in size
Target sequence (P02791 2-175 limits assumed): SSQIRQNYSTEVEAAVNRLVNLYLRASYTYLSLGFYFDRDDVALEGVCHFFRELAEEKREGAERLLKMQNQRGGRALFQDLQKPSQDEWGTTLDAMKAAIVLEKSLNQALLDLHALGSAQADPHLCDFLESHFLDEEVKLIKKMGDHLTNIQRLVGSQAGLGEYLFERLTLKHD
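Horse-spleen apoferritin (10 uM) was mixed with 50% saturated 1-aminoanthracene in PBS, exposed to compounds for 10 min at room temperature, and read for fluorescence (ex 380 nm, em 535 nm). Competitive displacement was fitted with a four-parameter Hill equation.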
PKM2 act – PKM2 (human) enzyme activation. P14618. purified PKM2, Kinase-Glo ATP luminescence, activation; response scale: 0% is enzyme alone, no compound. Potency, µM (top dose mostly 57.5 µM), actives largely listed as activators. 0.34% of 260,000 active; note: nearly all actives have a fitted effect of over 55% in size
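Kinase-Glo luminescence reports ATP generated from ADP (0.1 mM) and PEP (0.5 mM) by purified hPK-M2 after 1 h at room temperature, pH 7.2 imidazole buffer; intermediate enzyme activity allows detecting inhibitors and activators.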
rTrxR1 inhibitor – rat TrxR1 inhibition; recombinant rTrxR1, NADPH fluorescence consumption, selenite substrate; Potency, µM (top dose mostly 114 µM), actives largely listed as inhibitors; 1% of 390,000 active; AID 588453; note: nearly all actives have a fitted effect of over 65% in size
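Rat TrxR1 (90 nM in the dispensed reagent) was pre-reduced with 400 uM NADPH for 5 min at room temperature, then incubated with compound for 15 min. After 400 uM selenite was added, NADPH fluorescence (Ex 340/Em 450 nm) was followed for 8 min.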
GALK inh – inhibitors of human galactokinase. P51570. Purified GALK, Kinase-Glo residual ATP luminescence. Potency, µM (top dose mostly 57.5 µM), usual class: inhibitors. 0.007% of 270,000 active
Target sequence (P51570 whole entry, looked up): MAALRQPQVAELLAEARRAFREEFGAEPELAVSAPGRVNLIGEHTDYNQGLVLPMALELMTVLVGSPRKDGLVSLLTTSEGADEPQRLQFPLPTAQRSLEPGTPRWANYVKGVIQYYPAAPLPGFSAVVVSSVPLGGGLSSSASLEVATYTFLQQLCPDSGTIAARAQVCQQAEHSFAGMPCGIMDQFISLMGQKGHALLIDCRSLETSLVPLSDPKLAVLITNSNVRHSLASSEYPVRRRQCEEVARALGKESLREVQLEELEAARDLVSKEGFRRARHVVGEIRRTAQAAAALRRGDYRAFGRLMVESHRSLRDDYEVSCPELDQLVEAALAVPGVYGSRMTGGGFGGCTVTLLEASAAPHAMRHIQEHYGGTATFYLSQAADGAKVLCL
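GALK at 5 nM final was combined with compound, 35 uM ATP and 100 uM galactose in HEPES pH8.0 with MgCl2 and DTT. The reaction ran one hour at room temperature before luminescent ATP detection.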
Of the large screens only hits and unclear results are named; the others gave an inactive call. Calls come from the whole dose curve; as a rule, active = well fitted curve in the direction sought with a large enough effect; inconclusive = small, poorly fitted or top-dose-only effect, or another doubt; inactive = no such curve, though single readings can be large; an effect the other way counts as inactive or inconclusive.

COc1ccccc1N(C)C	none (no result: mIDH1 inhibitor, Anesthetic bind, PKM2 act, GALK inh)
COc1cccc(N(C(=O)Cc2cccs2)C(C(=O)NC2CCCC2)c2ccncc2)c1 (configuration not stated)	none (no result: PKM2 act)
O=C(N/N=C/c1ccc([N+](=O)[O-])cc1)c1ccc(NS(=O)(=O)c2cccs2)cc1	none (no result: Anesthetic bind, PKM2 act, GALK inh)
Cn1c(CCNC(=O)c2ccco2)nc2cc(NS(=O)(=O)c3ccccc3)ccc21	PKM2 act 3.2µM
CC(=O)CSc1nsc(SCC(C)=O)c1C#N	rTrxR1 inhibitor 71µM
COc1ccc2c(=O)c3c(=O)n(Cc4ccco4)c(-c4ccco4)nc3oc2c1	PKM2 act inconclusive, rTrxR1 inhibitor 14µM
COc1ccc(-c2cc(-c3ccco3)[nH]c(=O)c2C#N)cc1OC	rTrxR1 inhibitor 16µM
COc1ccc(CN(C(=O)/C=C/C(=O)c2ccc(OC)cc2O)C(C(=O)NC2CCCCC2)c2ccncc2)cc1 (configuration not stated)	none
Cn1c2ccccc2c2nnc(SCC(=O)NC3CCCC3)nc21	none (no result: PKM2 act)
Cc1nc2nc(CNC(=O)OC(C)(C)C)nn2c(C)c1CCC(=O)NCc1ccccc1Cl	none (no result: PKM2 act, GALK inh)
CSc1ccc(C2Nc3cccc4cccc(c34)N2)cc1	rTrxR1 inhibitor inconclusive
O=C(CSc1ccc(-c2ccco2)nn1)c1cccc([N+](=O)[O-])c1	rTrxR1 inhibitor 16µM
CCOC(=O)C1=C(COC(=O)c2ccc([N+](=O)[O-])o2)NC(=O)NC1C (configuration not stated)	rTrxR1 inhibitor 28.2µM (no result: Anesthetic bind, PKM2 act, GALK inh)
O=C(/C=C/c1ccco1)N(Cc1cccc(Cl)c1)C1CCS(=O)(=O)C1 (configuration not stated)	rTrxR1 inhibitor 8.9µM
COc1ccc(/C=N\Nc2ccc([N+](=O)[O-])cc2[N+](=O)[O-])c(C(=O)O)c1OC	rTrxR1 inhibitor 50.1µM
CCOc1cc(CNc2ccc3c(c2)CCC3)ccc1O	Anesthetic bind inconclusive, rTrxR1 inhibitor inconclusive
CCCCN(C(=O)NC(=O)C1=C(N2CCOCC2)/C(=C/c2ccccc2)CC1)S(C)(=O)=O	rTrxR1 inhibitor 14µM
O=c1oc2cc(S(=O)(=O)NCCCO)ccc2c2ccc(S(=O)(=O)NCCCO)cc12	PKM2 act 14.1µM
CC(=O)c1cccc(Nc2ncnc3c2cnn3C)c1	none (no result: PKM2 act, GALK inh)
Cc1ccc(S(=O)(=O)N(C)C)cc1NC(=O)COC(=O)c1ccc(Cl)cc1	none
O=C(Nc1cccnc1)c1ccc2nc(-c3ccccc3)c(-c3ccccc3)nc2c1	Anesthetic bind inconclusive
Cc1cccc(/C=C/c2cccs2)n1	none (no result: mIDH1 inhibitor, Anesthetic bind, PKM2 act, GALK inh)
C=CCN1C=C2C(=O)C(C)(OC(=O)C3CCCC3)C(=O)C(c3ccccc3)=C2C=C1CCCC(=O)OC (configuration not stated)	rTrxR1 inhibitor 79.4µM
CS(=O)(=O)c1ccc(Cl)c(NC(=O)CCl)c1	rTrxR1 inhibitor 13µM
COc1ccc(NC(=O)CN(C)S(=O)(=O)c2ccc(Cl)cc2)c([N+](=O)[O-])c1	none
N#Cc1c(N)n(CCNC(=O)c2ccc(Cl)cc2)c2nc3ccccc3nc12	PKM2 act 28µM
Cc1ccc(NC(=O)Cn2nnc(-c3nc(-c4ccncc4)no3)c2N)cc1	none (no result: mIDH1 inhibitor, PKM2 act, GALK inh)
COCC(=O)Nc1sc2c(c1C(=O)OC)CCCC2	none
COc1ccccc1-c1cc(C(F)(F)F)nc(S(C)(=O)=O)n1	rTrxR1 inhibitor 35µM
COc1cccc(NC(=O)CN(c2ccc([N+](=O)[O-])cc2)S(=O)(=O)c2ccccc2)c1	PKM2 act 4µM
CC(=O)Nc1nonc1-c1nnc(SCC(=O)Nc2cc(C)cc(C)c2)n1-c1ccccc1	Anesthetic bind inconclusive (no result: PKM2 act, GALK inh)
CCOC(=O)C(=O)C1=C(N2CCOCC2)/C(=C\c2ccc(F)cc2)CC1	rTrxR1 inhibitor inconclusive
CCc1nc2oc3cc(OC)ccc3c(=O)c2c(=O)n1Cc1ccco1	Anesthetic bind inconclusive, PKM2 act 25µM
C(=C\n1nnc2ccccc21)/c1ccc[nH]1	rTrxR1 inhibitor 13µM (no result: Anesthetic bind, PKM2 act, GALK inh)
Cc1cccc(NC(=S)NC(=O)Cc2ccccc2)c1C	rTrxR1 inhibitor 56µM
CC(=O)C(Sc1nn(C)c(=S)s1)C(=O)Nc1ccccc1 (configuration not stated)	Anesthetic bind inconclusive, rTrxR1 inhibitor 22µM
Cc1ccc(C(=O)NC(=C(Cl)Cl)S(=O)(=O)c2ccc(Cl)cc2)cc1	Anesthetic bind inconclusive, rTrxR1 inhibitor 32µM
C(=C\c1nc2ccccc2o1)/c1ccc2c(c1)OCO2	none (no result: mIDH1 inhibitor, Anesthetic bind, PKM2 act, GALK inh)
O=C(C1=C(O)C(=O)N(CCN2CCOCC2)C1c1cccc(O)c1)c1cc2ccccc2o1 (configuration not stated)	rTrxR1 inhibitor 50µM
Cc1ccc(S(=O)(=O)N2CCN(c3nc(-c4ccncc4)nc4ccccc34)CC2)cc1	rTrxR1 inhibitor 45µM (no result: mIDH1 inhibitor, Anesthetic bind, PKM2 act, GALK inh)
Cc1ccc(C)c(N2CCN(C(=O)c3cc(S(=O)(=O)N4CCCCCC4)cn3C)CC2)c1	none (no result: PKM2 act, GALK inh)
Cn1c(=O)n(C)c2cc(S(=O)(=O)NCc3ccccc3)ccc21	PKM2 act 18µM
O=C(COc1ccccc1C(=O)Nc1ccccc1)Nc1ccc(-c2ccccc2)cc1	none (no result: mIDH1 inhibitor, Anesthetic bind, PKM2 act, GALK inh)
Oc1ccccc1CNc1cnc2ccccc2c1	none
O=C(/C=C/c1ccccc1)N(Cc1cccc(Cl)c1)C1CCS(=O)(=O)C1 (configuration not stated)	none
COc1cc(/C=C2\N=C3CCCCCN3C2=O)ccc1O	TrxR1 substrate inconclusive, rTrxR1 inhibitor 50.1µM
CCN(Cc1ccc2c(c1)OCO2)C(=O)/C=C/c1cccc(Br)c1	none
O=C(CCl)N(c1ccccc1)c1c[nH]c2ccccc12	rTrxR1 inhibitor 2.2µM
O=C(CCl)N(c1ccc(Cl)cc1)c1c[nH]c2ccccc12	mIDH1 inhibitor inconclusive, Anesthetic bind inconclusive, rTrxR1 inhibitor 0.45µM
O=[N+]([O-])c1ccc(N2CCCC2)c([N+](=O)[O-])c1	none (no result: TrxR1 substrate, Anesthetic bind, PKM2 act, rTrxR1 inhibitor, GALK inh)
O=C(O)Cc1c[nH]c2ccccc12	none (no result: Anesthetic bind, PKM2 act, GALK inh)
